Test results taken from PubChem BioAssay.
Results with a measured potency or affinity are listed apart. Active and inactive are the calls of the source. How the calls were made is not given here.

target: Plasmodium falciparum protein kinase 6 (PK6, PF3D7_1337100) (UniProt Q8IDW1); test: PfPK6 kinase inhibitors, biochemical, TCAMS library (AID 1159586); conditions: recombinant PfPK6, Kinase-Glo ATP depletion luminescence
Sequence (Q8IDW1 1-305): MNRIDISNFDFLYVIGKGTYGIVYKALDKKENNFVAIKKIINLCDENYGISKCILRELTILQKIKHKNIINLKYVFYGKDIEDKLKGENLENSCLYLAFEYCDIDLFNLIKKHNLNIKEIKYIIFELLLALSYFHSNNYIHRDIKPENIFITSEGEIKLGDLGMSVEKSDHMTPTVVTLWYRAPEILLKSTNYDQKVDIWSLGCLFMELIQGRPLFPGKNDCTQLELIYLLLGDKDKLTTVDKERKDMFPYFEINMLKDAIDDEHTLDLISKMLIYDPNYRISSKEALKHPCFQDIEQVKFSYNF

outcome, inactive:
COc1cc(CCNCC(O)c2ccc([N+](=O)[O-])c(OCc3ccccc3)c2)cc(OC)c1OC (stereo unspecified)
O=C(Nc1cccc(Cl)c1)c1cc2ccccc2cc1O
Clc1cccc(C=NNc2ccnc3cc(Cl)ccc23)c1
CN(C)Cc1ccc(CNC2CCN(Cc3ccccc3Cl)CC2)cc1
Cc1ccc(Cn2ccc3c4c(N)nc(N)nc4ccc32)cc1
COc1cc(Nc2nccc(-c3c(-c4cccc(NC(=O)c5c(F)cccc5F)c4)nn4ncccc34)n2)cc(OC)c1OC
Cn1cccc1C(=O)Nc1cccc(-c2nn3ccccc3c2-c2ccnc(Nc3ccc4c(c3)OCCO4)n2)c1
O=C(Nc1ccccc1)Nc1cccc(-c2nn3c(OCCN4CCCC4)cccc3c2-c2ccncc2)c1
COc1cccc(-c2nc(Nc3ccncc3)c3ncn(C)c3n2)c1
CO/N=C(\C)c1ccc2c(c1)CCN(CCC1CCC(NC(=O)c3cccc(-c4noc(C)n4)c3)CC1)CC2 (stereo unspecified)
Cc1[nH]nc2ccc(-c3cc(OC[C@@H](N)Cc4ccccc4)cnc3-c3cc4ccccc4s3)cc12
Oc1ccc(CCNCCCCCNCCCc2ccc(Cl)cc2)cc1O
Cc1cccc(Cn2ccc3c(N)nc(N)nc32)c1
CCN(CC)CCCN(C(=O)Nc1cc(F)cc(F)c1)c1nc(-c2ccc(F)cc2)cs1
Fc1ccccc1C=NNc1ccnc2cc(Cl)ccc12
CN(C)c1ccc(NC(=O)Nc2ccnc3ccccc23)cc1Br
COc1cc(OC)cc(C(=O)Nc2nc(-c3ccc(NC(=O)c4ccccc4)cc3)cs2)c1
CCc1cc2c3c(N)nc(N)nc3ccc2n1C(C)(C)C
C[C@@H]1CN(c2ccc3[nH]cc(Sc4ccc(-c5cccs5)cc4)c3c2)C[C@H](C)N1
NS(=O)(=O)c1cccc(N=Cc2c(O)[nH]c3ccc(S(=O)(=O)Cc4c(Cl)cccc4Cl)cc23)c1
CNC(=O)c1ccc(/C=C/C(=O)N2CCc3ccc(-c4ccccc4)cc3C2c2cccc(C(F)(F)F)c2)cc1 (stereo unspecified)
CCN(CC)CCCC(C)Nc1nc(C=Cc2ccc(Br)cc2)nc2cc(Cl)ccc12 (stereo unspecified)
CCn1c(-c2nonc2N)nc2c(-c3cc4ccccc4s3)ncc(C(=O)N3CCC(N)C3)c21 (stereo unspecified)
N#Cc1ccc(C(=O)Nc2cc(-c3cccc(O)c3)cc3[nH]ncc23)cc1
Clc1ccc(C=NNc2ccnc3cc(Cl)ccc23)cc1
Cc1ccccc1Cn1ccc2c3c(N)nc(N)nc3ccc21
O=C(Nc1ccc(OC2CCN(CC3CC3)CC2)c(Cl)c1)c1ccc2ncccc2c1
CCN(CC)CCNC(=O)c1ccc(N=Cc2c(O)[nH]c3ccc(S(=O)(=O)Cc4c(Cl)cccc4Cl)cc23)cc1
CCS(=O)(=O)c1ccc(OC)c(Nc2nccc(-c3c(-c4cccc(NC(=O)c5c(F)cccc5F)c4)nn4ncccc34)n2)c1
COc1ccc(NC(=O)c2ccc(-c3cccc(OCc4ccccc4)c3)cc2)cc1N1CCN(C)CC1
Brc1ccsc1-c1nc(NC2CCN(Cc3ccccc3)CC2)no1
Cc1nc2ccccc2n1C1C[C@H]2CC[C@@H](C1)N2CCC1(c2ccccc2)CCN(C(=O)Nc2ccc(C(F)(F)F)cc2)CC1 (stereo partly specified)
O=c1c2cccnc2sn1-c1ccccc1
CCCCNC(=O)C1CCCN(C(=O)c2ccc(O)c(-c3ccc(Cl)c(Cl)c3)c2)C1 (stereo unspecified)
CCc1cc(-c2n[nH]c(C(F)(F)F)c2-c2ccccc2)c(O)cc1OC
O=C(O)c1ccc(-c2cnc3ccc(NC4CCC(O)CC4)nn23)cc1 (stereo unspecified)
